Measured values: the supplement of paper PMC10646978
± gives the standard deviation.

The molecules below were run on RAW-Dual (murine macrophage reporter line) (assay: NF-kB reporter (SEAP) activity fold change vs agonist alone; higher = enhanced NF-kB activity). Conditions: modulator concentration 10 µM; agonist: CpG ODN 1826 0.5 ug/mL.
Outline: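 In 384-well plates holding 50 000 RAW-Dual murine macrophage reporter cells per well, compound at 10 μM final was pre-incubated for 1 hour at 37 °C, after which a PRR agonist was added overnight. Supernatant SEAP read with QUANTI-Blue at 620 nm absorbance reported NF-κB, and Lucia luciferase read with QUANTI-Luc luminescence reported IRF. Fold change values come from dividing each reporter signal by the mean of agonist-only control wells on the same plate, averaged over replicate plates with propagated errors.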

Structure (SMILES) | NF-kB reporter
CC(Oc1cccc(Cl)c1)C(=O)Nc1nncs1 (stereo not drawn) | 0.999 ± 0.082
COc1ccc(CNc2nc(N3CCC[C@H]3CO)ncc2C(=O)NCc2ncccn2)cc1Cl | 0.245 ± 0.011
COC(=O)c1ccc(CSc2ccc3nnc(-c4cccc(F)c4)n3n2)o1 | 1 ± 0.08
CC(=NN1CCN(Cc2cccc3ccccc23)CC1)c1ccc(Br)cc1 | 1.08 ± 0.12
CCN1CCN(CC(O)COc2ccc(C(C)(C)C)cc2C(C)(C)C)CC1.Cl.Cl (stereo not drawn) | 0.72 ± 0.12
COC(C(=O)NNC(=O)c1ccccc1Cl)c1ccccc1 (stereo not drawn) | 1.3 ± 0.1
CCN(CC)c1ccc(C=Nc2c(C)cc(C)cc2C)cc1 | 0.97 ± 0.08
CN1CCN(C2CC(=O)N(c3ccc(N4CCOCC4)cc3)C2=O)CC1 (stereo not drawn) | 0.963 ± 0.079
O=c1[nH]c(NN=Cc2c3ccccc3cc3ccccc23)nc2ccccc12 | 0.919 ± 0.085
CCOc1ccccc1OCCCCOc1cccc(Cl)c1 | 0.947 ± 0.15
CCCOc1cccc(C=C2N=C(c3ccc(Cl)c([N+](=O)[O-])c3)OC2=O)c1 | 0.993 ± 0.094
Cc1[nH]c2ccccc2c1CCNCc1ccc(/C=C/C(=O)NO)cc1 | 0.22 ± 0.015
COc1ccc(CN(CCN(C)C)c2ccccn2)cc1.O=C(O)C=CC(=O)O | 0.857 ± 0.065
CC1(C)OC[C@@H](COC(=O)CCc2ccc(OC[C@@H](O)CNCCNC(=O)N3CCOCC3)cc2)O1.Cl | 1.05 ± 0.079
Cl.Nc1c2c(nc3ccccc13)CCCC2 | 0.172 ± 0.048
Br.Cc1ccc(Sc2ccccc2N2CCNCC2)c(C)c1 | 0.328 ± 0.078
O=c1oc2cc(O)ccc2c2ccccc12 | 1.05 ± 0.12
COC(=O)C1=C(C)N(C)C(C)=C(C(=O)OC)C1c1ccc(-c2ccccc2)cc1 | 0.873 ± 0.069
Oc1ccc(C=Cc2cc(O)cc(O)c2)cc1 | 0.984 ± 0.074
CCCCc1c(C)nc(NN=C(C)c2cccc([N+](=O)[O-])c2)nc1O | 0.954 ± 0.081
O=[N+]([O-])c1ccc(Nc2ccccc2O)c2nonc12 | 1.74 ± 0.097
CC(=O)Nc1cc2nc3ccccc3nc2cc1NC(C)=O | 0.964 ± 0.11
O=C(O)CCC(=O)Nc1ccc(Br)cc1C(=O)c1ccc(Cl)cc1 | 0.993 ± 0.08

Same assay, conditions: modulator concentration 10 µM; agonist: LPS 0.1 ug/mL

Structure (SMILES) | NF-kB reporter
Cc1ccccc1CNC(=O)CN(c1cccc(C(F)(F)F)c1)S(C)(=O)=O | 1.07 ± 0.11
COc1ccc(CCC(=O)NCc2nc(N(C)C)nc(N3CCCCC3)n2)cc1 | 1.11 ± 0.11
CCOC(=O)CN1CCOCCOCCN(CC(=O)OCC)CCOCCOCC1 | 0.971 ± 0.061
CN(C)C(CNC(=O)NCc1ccc(F)cc1)c1ccc2c(c1)CCO2 (stereo not drawn) | 1.09 ± 0.092
CC(=O)c1ccc(Nc2ncnc(Nc3ccc(C(C)=O)cc3)c2[N+](=O)[O-])cc1 | 1.09 ± 0.076
CCCCCCc1ccc(O)cc1O | 0.919 ± 0.21
COc1ccc(C(=O)CSc2nnc(NC(=O)C3CC(=O)N(c4cccc(OC)c4)C3)s2)cc1 (stereo not drawn) | 1.11 ± 0.11
COC(=O)C1=CN(CC2CCCO2)C=C(C(=O)OC)C1c1cccc(Cl)c1 (stereo not drawn) | 0.736 ± 0.065
O=C(C=Cc1ccc(Br)cc1)c1c(-c2ccccc2)c2cc(Cl)ccc2[nH]c1=O | 0.792 ± 0.055
CCOCCn1c(N2CCCN(C)CC2)nc2ccccc21 [Prestw-1274] | 1.24 ± 0.17
Cc1cccc(-c2cc3nc(C)c(Cl)c(O)n3n2)c1 | 1.04 ± 0.091
COc1cc2c(cc1OC)C1Cc3ccc(OC)c(OC)c3CN1CC2 (stereo not drawn) | 0.87 ± 0.044
CN1CCN(c2ccc(C(=O)Nc3n[nH]c4ccc(Cc5cc(F)cc(F)c5)cc34)c(NC3CCOCC3)c2)CC1 | 1.21 ± 0.097
CCCCCc1ccc(-c2ccc(-c3noc(-c4ccc(CCCC)cc4)n3)cc2)cc1 | 0.97 ± 0.07
O=C(CCn1c(=O)oc2ccccc21)Nc1ccccc1 | 1.22 ± 0.19
COc1cc2c(cc1OC)C(=O)C(CC1CCN(Cc3ccccc3)CC1)C2.Cl (stereo not drawn) | 0.947 ± 0.072
CC(C)NC(=O)CCn1c(=O)c2cc(Cl)ccc2n2c(SCc3ccc(F)cc3)nnc12 | 1.01 ± 0.093
CC(Oc1cccc(Cl)c1)C(=O)Nc1nncs1 (stereo not drawn) | 0.972 ± 0.054
COc1ccc(CNc2nc(N3CCC[C@H]3CO)ncc2C(=O)NCc2ncccn2)cc1Cl | 0.629 ± 0.12
COC(=O)c1ccc(CSc2ccc3nnc(-c4cccc(F)c4)n3n2)o1 | 1.18 ± 0.072

Structure (SMILES) | NF-kB reporter
CC(=NN1CCN(Cc2cccc3ccccc23)CC1)c1ccc(Br)cc1 | 1.04 ± 0.071
CCN1CCN(CC(O)COc2ccc(C(C)(C)C)cc2C(C)(C)C)CC1.Cl.Cl (stereo not drawn) | 0.999 ± 0.08
COC(C(=O)NNC(=O)c1ccccc1Cl)c1ccccc1 (stereo not drawn) | 1.1 ± 0.1
CCN(CC)c1ccc(C=Nc2c(C)cc(C)cc2C)cc1 | 1.03 ± 0.086
CN1CCN(C2CC(=O)N(c3ccc(N4CCOCC4)cc3)C2=O)CC1 (stereo not drawn) | 0.945 ± 0.096
O=c1[nH]c(NN=Cc2c3ccccc3cc3ccccc23)nc2ccccc12 | 1.03 ± 0.061
CCOc1ccccc1OCCCCOc1cccc(Cl)c1 | 1.04 ± 0.093
CCCOc1cccc(C=C2N=C(c3ccc(Cl)c([N+](=O)[O-])c3)OC2=O)c1 | 1.07 ± 0.072
Cc1[nH]c2ccccc2c1CCNCc1ccc(/C=C/C(=O)NO)cc1 | 1.58 ± 0.1
COc1ccc(CN(CCN(C)C)c2ccccn2)cc1.O=C(O)C=CC(=O)O | 0.954 ± 0.051
CC1(C)OC[C@@H](COC(=O)CCc2ccc(OC[C@@H](O)CNCCNC(=O)N3CCOCC3)cc2)O1.Cl | 0.966 ± 0.072
Cl.Nc1c2c(nc3ccccc13)CCCC2 | 0.751 ± 0.041
Br.Cc1ccc(Sc2ccccc2N2CCNCC2)c(C)c1 | 0.944 ± 0.11
O=c1oc2cc(O)ccc2c2ccccc12 | 0.932 ± 0.085
COC(=O)C1=C(C)N(C)C(C)=C(C(=O)OC)C1c1ccc(-c2ccccc2)cc1 | 0.943 ± 0.057
Oc1ccc(C=Cc2cc(O)cc(O)c2)cc1 | 0.848 ± 0.042
CCCCc1c(C)nc(NN=C(C)c2cccc([N+](=O)[O-])c2)nc1O | 0.941 ± 0.092
O=[N+]([O-])c1ccc(Nc2ccccc2O)c2nonc12 | 1.21 ± 0.088
CC(=O)Nc1cc2nc3ccccc3nc2cc1NC(C)=O | 1.05 ± 0.11
O=C(O)CCC(=O)Nc1ccc(Br)cc1C(=O)c1ccc(Cl)cc1 | 1.05 ± 0.058
